bovine MsrA act – bovine methionine sulfoxide reductase A activation | purified bovine MsrA, absorbance read-out | activation, % at 10.6 µM | 0.3% of 360,000 active | AID 602163; in the data active = activation above about 7.5%;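 note: 0% = vehicle and 100% = reference activator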
MsrA inhibitor – inhibitors of bovine MsrA | purified bovine MsrA, absorbance read-out | inhibition, % at 15.5 µM | 0.75% of 360,000 active; in the data active = inhibition above about 4.5%;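 note: 0% = vehicle wells with enzyme and 100% = reference inhibitor wells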
proKLK7 act – activators of human kallikrein-7 zymogen; 0.9% of 370,000 active; AID 652039; activation, % at 7 µM; purified proKLK7, EDANS-DABCYL substrate fluorescence; 100% is mature enzyme control, 0% vehicle;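 active = activation above the mean of all tested compounds plus 3 SD, computed per campaign excluding outliers beyond control limits, cut at about 13% in these data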
Target sequence (P49862 whole entry, looked up): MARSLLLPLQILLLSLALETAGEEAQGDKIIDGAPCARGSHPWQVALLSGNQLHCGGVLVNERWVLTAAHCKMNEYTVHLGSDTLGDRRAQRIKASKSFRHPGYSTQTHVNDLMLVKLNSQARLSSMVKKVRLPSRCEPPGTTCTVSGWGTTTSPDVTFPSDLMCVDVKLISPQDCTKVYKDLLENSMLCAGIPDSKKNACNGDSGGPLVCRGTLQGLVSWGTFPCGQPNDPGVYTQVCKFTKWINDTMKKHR
SMARCA2 activ – increases SMARCA2 function in MMTV reporter cells; MG213 cells, MMTV-luciferase reporter, dexamethasone, overnight; activation, % at 9.1 µM; 1% of 370,000 active; in the data active = activation above about 7.8%;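 note: 0% = vehicle wells and 100% = reference activator wells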
SMARCA2 act conf – confirmation of SMARCA2 (BRM) function activators. shares compounds with SMARCA2 activ. 30% of 3,500 active. AID 652260. MG213 cells, MMTV-luciferase with dexamethasone, luminescence, overnight; MG213 cells expressing E1A, Rb sequestered; DMSO wells 0%, reference activator 100%. activation, % at 9.1 µM;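 active = activation above its plate's cutoff, the mean activation of tested wells plus 3 SD, cut at about 7.9% in these data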
GAL4-VP16 Luc – activates GAL4-VP16 luciferase, flagging SMARCA2 activator hits; AID 686939; HEK293 GAL4-VP16 pG5luc reporter, luciferase luminescence; scaled: DMSO wells 0%, SAHA wells 100%; shares compounds with SMARCA2 activ; 41% of 3,500 active; activation, % at 9.1 µM;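 active = activation above the solvent-only control well mean plus 3 SD, averaged across control plates, cut at about 5.2% in these data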
* marks the source's active call; other numbers are inactive results; . = no result shown. Compounds with a hit are over-represented: about 2.8% of the library has one in this group of screens.

SMILES	bovine MsrA act	MsrA inhibitor	proKLK7 act	SMARCA2 activ	SMARCA2 act conf	GAL4-VP16 Luc
Cc1cccc(-n2[nH]c3c4c(ccc3c2=O)C(=O)c2ccccc2C4=O)c1	0	1	-1	8.3*	-4	1
COC(=O)N/N=C(\C)c1ccccc1Br	-2	-1	0	8.0*	9.1*	0
Cc1ccc(NNC(=O)c2c(C)noc2C)cc1Cl	-3	-1	1	12*	-1	1
Cc1ccc(NC(=S)N(CCCN2CCCC(C)C2)Cc2ccco2)cc1C (configuration not stated)	-9	-1	0	9.2*	-1	1
COc1ccc(-c2cn3nc(C)c(C)nc3n2)cc1OC	-4	1	-1	-2	.	.
Cc1ccc(C(=O)N(C)Cc2nc3ccccc3c(=O)[nH]2)cc1NC(=O)c1ccco1	-9	-1	0	8.1*	-1	1
C=CCNC(=S)N/N=C/c1ccc(C)c([N+](=O)[O-])c1	-9	2	1	0	.	.
COC(=O)c1ccc2[nH]c(C(C)(C)O)c(C)c2c1	4	0	0	8.2*	3	5
COc1cccc(C(=O)O/N=C(\N)CS(=O)(=O)c2ccccc2)c1	-1	1	0	12*	2	2
Cc1ccc(-c2noc(CN3CCCCC3)n2)cc1	-2	0	0	8.3*	4	9.1*
COc1cc2nc(N(C)C)nc(N)c2cc1OC	-1	1	-47	13*	28*	0
Cc1ccc2nc(-c3cccc(Br)c3)c(Cc3ccsc3)n2c1	.	0	0	9.5*	9.7*	8.9*
Cc1cccc(-c2cccc3c4c([nH]c23)[C@@H]2C[C@H](N(C)C(=O)Nc3ccccc3C)[C@H]([C@H](C)O)CN2CC4)c1	.	.	-1	-7	.	.
CC(=O)Nc1ccc(NC(=O)C(C)OC(=O)/C(C#N)=C/c2ccc(N(C)C)cc2)cc1 (configuration not stated)	-2	1	0	8.0*	8.7*	7.3*
O=C(CNC(=O)c1ccccc1)OCc1nc2ccccc2s1	-4	1	0	14*	5	6.3*
CCCNC(=O)C1(C)CCN(Cc2cc(C(F)(F)F)ccc2Cl)C1 (configuration not stated)	2	0	-1	3	.	.
CC(NC(=O)CCSCc1ccccc1F)c1ccccc1 (configuration not stated)	-1	1	0	12*	3	4
CCOc1ncccc1C(=O)Nc1ccccc1C(=O)NCc1ccc2c(c1)OCO2	-5	0	0	-1	.	.
Cc1ccc(C)c(OCc2nc(-c3cccnc3)no2)c1	-1	-2	0	-1	.	.
O=C(COCc1ccccc1)N1CC[C@H]2[C@H](CCCN2Cc2cc(F)cc(F)c2)C1	.	.	0	0	.	.
O=C(CN1C(=O)S/C(=C\c2ccccc2)C1=O)NNC(=O)c1ccccc1O	-3	4	1	-1	.	.
CC(CN1C(C)CCCC1C)OC(=O)c1ccccc1F (configuration not stated)	-6	1	0	9.2*	0	4
O=C1C(Nc2ccccc2)=C/C(=N/S(=O)(=O)c2cccs2)c2ccccc21	-1	.	.	.	.	.
O=C(O)c1ccc(N=Nc2c(O)[nH]c3cc(Cl)ccc23)cc1	-5	1	0	14*	12*	14*
CCOC(=O)c1sc(-c2ccccc2)cc1N	-2	-1	0	9.0*	6	6.4*
SMILES	bovine MsrA act	MsrA inhibitor	proKLK7 act	SMARCA2 activ	SMARCA2 act conf	GAL4-VP16 Luc
O=C(NCc1c(F)cccc1F)C1CCCN(c2ncccn2)C1 (configuration not stated)	.	.	0	-2	.	.
N#CCC(=O)Nc1ccc(C(=O)OCC(=O)N=c2sccn2Cc2ccccc2Cl)cc1	-3	-1	0	0	.	.
COCCCN1C(=O)C(CC(=O)NC2CCCCC2)CC(C(=O)N(C)C)=C1C (configuration not stated)	-4	2	0	-5	.	.
COC1=CC(=O)OC(c2cccc([N+](=O)[O-])c2)C1 (configuration not stated)	.	0	1	-3	.	.
C/C(=N\NC(=S)Nc1ccccc1)C1Cc2ccccc2C(=O)O1 (configuration not stated)	1	-1	1	8.3*	2	3
Cc1ccc(S(=O)(=O)Nc2ccccc2C(=O)Nc2nc(-c3ccc(F)cc3)cs2)cc1	-4	0	-2	-10	.	.
COc1ccc(-c2cc(C)no2)cc1S(=O)(=O)Nc1ccc(NC(C)=O)cc1	-3	0	0	8.7*	-2	2
COc1ccc(CN(C)C(=O)c2ccc3c(=O)n4c(nc3c2)CCC4)cc1	-6	0	1	8.2*	-3	0
CCN(CC)CCCNc1nc(-c2ccccc2)nc2ccccc12	-2	2	0	3	.	.
COc1cc(-c2nc3n(n2)C(c2ccc(F)cc2)C2=C(CCCC2=O)N3)cc(OC)c1OC (configuration not stated)	-8	0	2	-3	.	.
Cc1ccc(C(=O)OCC(=O)NC2CCCC(C)C2C)cc1S(=O)(=O)N1CCCCC1 (configuration not stated)	-3	0	1	-2	.	.
CC(=O)c1sc(NC(=O)c2ccc(Cn3cc(Br)cn3)o2)nc1C	-2	3	1	-4	.	.
Cc1nc2c(sc3nc(N4CCOCC4)c4c(c32)CC(C)(C)OC4)c(-c2ccc(Cl)cc2)c1C(=O)O	-3	0	-4	8.4*	-5	0
C[C@H](CO)N1C[C@H](C)[C@@H](CN(C)C(=O)Nc2ccc3c(c2)OCCO3)OCc2cn(nn2)CCCC1=O	.	0	0	3	.	.
CC(C)(C)Cc1c(-c2ccco2)nc2ccc(Cl)cn12	-2	0	1	13*	1	1
CCCC(NC(=O)COc1cc2c(c3oc(=O)cc(C)c13)CCC(C)(C)O2)C(=O)O (configuration not stated)	-3	0	9	2	.	.
Nc1ncnc2c1ncn2C1OC(CO)C(O)C1O (configuration not stated)	-4	0	0	8.6*	5	0
O=C1CNC(=S)N1c1nc2ccccc2s1	-2	4	1	28*	10*	3
Cc1ccc(S(=O)(=O)N2CCCC(C(=O)NCc3ccco3)C2)cc1 (configuration not stated)	.	.	0	10*	1	0
CCC(=O)NC(c1ccccc1)c1nc2ccccc2[nH]1 (configuration not stated)	-3	0	-1	8.5*	3	2
COc1ccc(C(=O)Cc2cc3cccc(OC)c3oc2=O)cc1	-1	0	1	-2	.	.
CC(C)C[C@@H]1COc2cc(NCCO)ccc2S(=O)(=O)N1	.	-1	0	0	.	.
COC(=O)C1=C(C)N(C)C(=NCc2ccccc2C(F)(F)F)NC1c1ccc(C(F)(F)F)cc1 (configuration not stated)	.	-1	0	-1	.	.
O=[N+]([O-])c1ccc2[nH]c(=S)[nH]c2c1	2	3	-1	10*	11*	0
